From the supplement of paper PMC7765376
Counter-ions that a name gives are not always drawn. In all, about 1,500 compounds were measured (“Excess HSA synergy score (sum over dose matrix of excess over highest single agent)”: median about 43, lowest 2% from about -900 on). Shown is part of a subset that was picked to be rich in the lowest values.

Test system: PEO-1
Experiment: Excess HSA synergy score (sum over dose matrix of excess over highest single agent) (score (summed % response)); higher = less synergy / more antagonism (negative = synergy)
Conditions: 72 h, read-out: viability/apoptosis luminescence (CellTiter-Glo or Caspase3-Glo / not stated per table)
[1] = matrix design: 6x6, 5-fold dilutions (primary screen)
[2] = matrix design: 10x10, 9-step dilutions (confirmatory)

| Compound | Excess HSA synergy score [1] | Excess HSA synergy score [2] |
| --- | --- | --- |
| NS(=O)(=O)OC[C@@H]1C[C@@H](n2ccc3c(N[C@H]4CCc5ccccc54)ncnc32)C[C@@H]1O + CC[C@H](NC(=O)[C@H](C)NC)C(=O)N1C[C@@H](O)C[C@H]1Cc1c(-c2[nH]c3cc(F)ccc3c2C[C@@H]2C[C@H](O)CN2C(=O)[C@H](CC)NC(=O)[C@H](C)NC)[nH]c2cc(F)ccc12 [Birinapant] | -120 | -1280 |
| C#Cc1cccc(Nc2ncnc3cc(OC)c(OCCCCCCC(=O)NO)cc23)c1 + CC[C@H](NC(=O)[C@H](C)NC)C(=O)N1C[C@@H](O)C[C@H]1Cc1c(-c2[nH]c3cc(F)ccc3c2C[C@@H]2C[C@H](O)CN2C(=O)[C@H](CC)NC(=O)[C@H](C)NC)[nH]c2cc(F)ccc12 [Birinapant] | -55.2 | – |
| O[C@@H](CNC[C@H](O)[C@H]1CCc2cc(F)ccc2O1)[C@@H]1CCc2cc(F)ccc2O1 (racemic) [rac Nebivolol hydrochloride] + CC[C@H](NC(=O)[C@H](C)NC)C(=O)N1C[C@@H](O)C[C@H]1Cc1c(-c2[nH]c3cc(F)ccc3c2C[C@@H]2C[C@H](O)CN2C(=O)[C@H](CC)NC(=O)[C@H](C)NC)[nH]c2cc(F)ccc12 [Birinapant] | 50.2 | – |
| Cc1c(CN2CCN(S(C)(=O)=O)CC2)sc2c(N3CCOCC3)nc(-c3cnc(N)nc3)nc12 + CC[C@H](NC(=O)[C@H](C)NC)C(=O)N1C[C@@H](O)C[C@H]1Cc1c(-c2[nH]c3cc(F)ccc3c2C[C@@H]2C[C@H](O)CN2C(=O)[C@H](CC)NC(=O)[C@H](C)NC)[nH]c2cc(F)ccc12 [Birinapant] | 87.6 | – |
| CN1CCCN=C1/C=C/c1cccs1 [Pyrantel pamoate] + CC[C@H](NC(=O)[C@H](C)NC)C(=O)N1C[C@@H](O)C[C@H]1Cc1c(-c2[nH]c3cc(F)ccc3c2C[C@@H]2C[C@H](O)CN2C(=O)[C@H](CC)NC(=O)[C@H](C)NC)[nH]c2cc(F)ccc12 [Birinapant] | 18.2 | – |
| N#CC1(c2cccc(C(=O)Nc3cc(Oc4ccc5nc(NC(=O)C6CC6)sc5n4)ccc3F)c2Cl)CC1 [Takeda-6d] + CC[C@H](NC(=O)[C@H](C)NC)C(=O)N1C[C@@H](O)C[C@H]1Cc1c(-c2[nH]c3cc(F)ccc3c2C[C@@H]2C[C@H](O)CN2C(=O)[C@H](CC)NC(=O)[C@H](C)NC)[nH]c2cc(F)ccc12 [Birinapant] | 135 | – |
| N[C@@H](CSC(c1ccccc1)(c1ccccc1)c1ccccc1)C(=O)O [S-Trityl-L-cysteine] + CC[C@H](NC(=O)[C@H](C)NC)C(=O)N1C[C@@H](O)C[C@H]1Cc1c(-c2[nH]c3cc(F)ccc3c2C[C@@H]2C[C@H](O)CN2C(=O)[C@H](CC)NC(=O)[C@H](C)NC)[nH]c2cc(F)ccc12 [Birinapant] | -23.2 | – |
| Clc1ccc(-c2nc3sccn3c2/C=N/OCc2ccc(Cl)c(Cl)c2)cc1 + CC[C@H](NC(=O)[C@H](C)NC)C(=O)N1C[C@@H](O)C[C@H]1Cc1c(-c2[nH]c3cc(F)ccc3c2C[C@@H]2C[C@H](O)CN2C(=O)[C@H](CC)NC(=O)[C@H](C)NC)[nH]c2cc(F)ccc12 [Birinapant] | 56.2 | – |
| O=c1ccn(C2OC(CO)C(O)C2F)c(=O)[nH]1 (stereo not drawn) + CC[C@H](NC(=O)[C@H](C)NC)C(=O)N1C[C@@H](O)C[C@H]1Cc1c(-c2[nH]c3cc(F)ccc3c2C[C@@H]2C[C@H](O)CN2C(=O)[C@H](CC)NC(=O)[C@H](C)NC)[nH]c2cc(F)ccc12 [Birinapant] | 232 | – |
| COc1cccc2c(NCc3ccccc3)nc(-n3c(N)nc4ccccc43)nc12 + CC[C@H](NC(=O)[C@H](C)NC)C(=O)N1C[C@@H](O)C[C@H]1Cc1c(-c2[nH]c3cc(F)ccc3c2C[C@@H]2C[C@H](O)CN2C(=O)[C@H](CC)NC(=O)[C@H](C)NC)[nH]c2cc(F)ccc12 [Birinapant] | 17 | – |
| COc1ccc(-c2c(-c3ccc(O)cc3O)n[nH]c2C)cc1 + CC[C@H](NC(=O)[C@H](C)NC)C(=O)N1C[C@@H](O)C[C@H]1Cc1c(-c2[nH]c3cc(F)ccc3c2C[C@@H]2C[C@H](O)CN2C(=O)[C@H](CC)NC(=O)[C@H](C)NC)[nH]c2cc(F)ccc12 [Birinapant] | 59.5 | – |
| COc1ccc2c(OCc3nnc4ccc(-c5ccccc5)nn34)ccnc2c1 + CC[C@H](NC(=O)[C@H](C)NC)C(=O)N1C[C@@H](O)C[C@H]1Cc1c(-c2[nH]c3cc(F)ccc3c2C[C@@H]2C[C@H](O)CN2C(=O)[C@H](CC)NC(=O)[C@H](C)NC)[nH]c2cc(F)ccc12 [Birinapant] | -55.6 | – |
| Cc1cc(Nc2cc(CN3CCOCC3)c3nc(C)c(Cc4ccc(Cl)cc4F)n3n2)n[nH]1 [Gandotinib] + CC[C@H](NC(=O)[C@H](C)NC)C(=O)N1C[C@@H](O)C[C@H]1Cc1c(-c2[nH]c3cc(F)ccc3c2C[C@@H]2C[C@H](O)CN2C(=O)[C@H](CC)NC(=O)[C@H](C)NC)[nH]c2cc(F)ccc12 [Birinapant] | 66.5 | – |
| COCC[n+]1c2c(n(Cc3cnccn3)c1C)C(=O)c1ccccc1C2=O [Sepantronium bromide] + CC[C@H](NC(=O)[C@H](C)NC)C(=O)N1C[C@@H](O)C[C@H]1Cc1c(-c2[nH]c3cc(F)ccc3c2C[C@@H]2C[C@H](O)CN2C(=O)[C@H](CC)NC(=O)[C@H](C)NC)[nH]c2cc(F)ccc12 [Birinapant] | 55.3 | 281 |
| CC(C)(O)CC[C@@H](O)[C@](C)(O)[C@H]1CC[C@@]2(O)C3=CC(=O)[C@@H]4C[C@@H](O)[C@@H](O)C[C@]4(C)[C@H]3CC[C@]12C [20-hydroxyecdysone] + CC[C@H](NC(=O)[C@H](C)NC)C(=O)N1C[C@@H](O)C[C@H]1Cc1c(-c2[nH]c3cc(F)ccc3c2C[C@@H]2C[C@H](O)CN2C(=O)[C@H](CC)NC(=O)[C@H](C)NC)[nH]c2cc(F)ccc12 [Birinapant] | 229 | – |
| COc1cccc2nc(-c3cccs3)nc(NN3C(=O)C=C(C)C3=O)c12 + CC[C@H](NC(=O)[C@H](C)NC)C(=O)N1C[C@@H](O)C[C@H]1Cc1c(-c2[nH]c3cc(F)ccc3c2C[C@@H]2C[C@H](O)CN2C(=O)[C@H](CC)NC(=O)[C@H](C)NC)[nH]c2cc(F)ccc12 [Birinapant] | -105 | -1130 |
| O=C(Nc1nc2cccc(-c3ccc(CN4CCS(=O)(=O)CC4)cc3)n2n1)C1CC1 [Filgotinib] + CC[C@H](NC(=O)[C@H](C)NC)C(=O)N1C[C@@H](O)C[C@H]1Cc1c(-c2[nH]c3cc(F)ccc3c2C[C@@H]2C[C@H](O)CN2C(=O)[C@H](CC)NC(=O)[C@H](C)NC)[nH]c2cc(F)ccc12 [Birinapant] | 94.7 | – |
| C[C@H](NC(=O)C(=O)Nc1ccccc1C(C)(C)C)C(=O)N[C@@H](CC(=O)O)C(=O)COc1c(F)c(F)cc(F)c1F [Emricasan] + CC[C@H](NC(=O)[C@H](C)NC)C(=O)N1C[C@@H](O)C[C@H]1Cc1c(-c2[nH]c3cc(F)ccc3c2C[C@@H]2C[C@H](O)CN2C(=O)[C@H](CC)NC(=O)[C@H](C)NC)[nH]c2cc(F)ccc12 [Birinapant] | – | -606 |
| CCC(=O)NCC[C@@H]1CCc2ccc3c(c21)CCO3 [Ramelteon] + CC[C@H](NC(=O)[C@H](C)NC)C(=O)N1C[C@@H](O)C[C@H]1Cc1c(-c2[nH]c3cc(F)ccc3c2C[C@@H]2C[C@H](O)CN2C(=O)[C@H](CC)NC(=O)[C@H](C)NC)[nH]c2cc(F)ccc12 [Birinapant] | 10.8 | – |
| O=C(Nc1ccccc1Br)N[C@@H]1CCN(c2ccc(C(F)(F)F)cn2)C1 + CC[C@H](NC(=O)[C@H](C)NC)C(=O)N1C[C@@H](O)C[C@H]1Cc1c(-c2[nH]c3cc(F)ccc3c2C[C@@H]2C[C@H](O)CN2C(=O)[C@H](CC)NC(=O)[C@H](C)NC)[nH]c2cc(F)ccc12 [Birinapant] | -16.5 | – |
| CCCCCNC(=O)N1CCC(CN(Cc2ccc(Cl)cc2)Cc2ccc([N+](=O)[O-])s2)C1 (stereo not drawn) + CC[C@H](NC(=O)[C@H](C)NC)C(=O)N1C[C@@H](O)C[C@H]1Cc1c(-c2[nH]c3cc(F)ccc3c2C[C@@H]2C[C@H](O)CN2C(=O)[C@H](CC)NC(=O)[C@H](C)NC)[nH]c2cc(F)ccc12 [Birinapant] | -0.0169 | – |
| NC(=O)c1c(OCc2c(F)cc(Br)cc2F)nsc1NC(=O)NCCCCN1CCCC1 + CC[C@H](NC(=O)[C@H](C)NC)C(=O)N1C[C@@H](O)C[C@H]1Cc1c(-c2[nH]c3cc(F)ccc3c2C[C@@H]2C[C@H](O)CN2C(=O)[C@H](CC)NC(=O)[C@H](C)NC)[nH]c2cc(F)ccc12 [Birinapant] | 11 | – |
| C/C=C1\NC(=O)[C@H]2CSSCC/C=C/[C@H](CC(=O)N[C@H](C(C)C)C(=O)N2)OC(=O)[C@H](C(C)C)NC1=O [Romidepsin] + CC[C@H](NC(=O)[C@H](C)NC)C(=O)N1C[C@@H](O)C[C@H]1Cc1c(-c2[nH]c3cc(F)ccc3c2C[C@@H]2C[C@H](O)CN2C(=O)[C@H](CC)NC(=O)[C@H](C)NC)[nH]c2cc(F)ccc12 [Birinapant] | -212 | -1300 |
| CCC(CC)CC1(C(=O)Nc2ccccc2SC(=O)C(C)C)CCCCC1 [Dalcetrapib] + CC[C@H](NC(=O)[C@H](C)NC)C(=O)N1C[C@@H](O)C[C@H]1Cc1c(-c2[nH]c3cc(F)ccc3c2C[C@@H]2C[C@H](O)CN2C(=O)[C@H](CC)NC(=O)[C@H](C)NC)[nH]c2cc(F)ccc12 [Birinapant] | 134 | – |
